The test system of assay [1] is Staphylococcus aureus. Description: Antibacterial activity against Staphylococcus aureus MRSA ATCC 43300 (CO-ADD:GP_020); MIC in CAMBH media using NBS plates, by Resazurin F(560/590). It counts as functional. As to conditions: Concentration 20 uM, ASSAY_TEST Inhibition of Bacterial Growth, detection method Resazurin, Fluorescence (ex560/em590), MEDIA CAMHB, plate type 384well, CORNING #3640, time 18 hr.

Assay [2] deals with Acinetobacter baumannii. Description: Antibacterial activity against Acinetobacter baumannii ATCC 19606 (CO-ADD:GN_034); MIC in CAMBH media using NBS plates, by Resazurin F(560/590). Particulars: Concentration 20 uM, ASSAY_TEST Inhibition of Bacterial Growth, detection method Resazurin, Fluorescence (ex560/em590), MEDIA CAMHB, plate type 384well, CORNING #3640, time 18 hr. The assay is classed as functional.

The subject of assay [3] is Escherichia coli. Description: Antibacterial activity against Escherichia coli ATCC 25922 (CO-ADD:GN_001); MIC in CAMBH media using NBS plates, by Resazurin F(560/590). It counts as functional. As to conditions: Concentration 20 uM, ASSAY_TEST Inhibition of Bacterial Growth, detection method Resazurin, Fluorescence (ex560/em590), MEDIA CAMHB, plate type 384well, CORNING #3640, time 18 hr. In general terms: The colour change of resazurin is a common sign of viable cells or microbes.

Assay [4] concerns Klebsiella pneumoniae. Particulars: Concentration 20 uM; ASSAY_TEST Inhibition of Bacterial Growth; detection method Absorption (OD600); MEDIA CAMHB; plate type 384well; NBS; CORNING #3640; time 18 hr.
Assay [5] has as its system Candida albicans. As to conditions: 20 µM.
The subject of assay [6] is Cryptococcus neoformans. As to conditions: Concentration 20 uM; ASSAY_TEST Inhibition of Fungal Growth; detection method Resazurin; Absorption (OD600-OD570); plate type 384well; NBS; CORNING #3640.

SMILES strings stand for the structures. For part of these data: Results with a measured potency or affinity are listed apart.

23 molecules from ChEMBL document CHEMBL4296182, “CO-ADD screening of NIH NCI Diversity Set V” can be followed below.

Usually Inhibition stands for the relative decrease from the control value, in per cent.

As for `CCC1CCC(C)N(N=O)C1` (stereo not drawn), the Inhibition was -0.88% in assay [1]; -14.6% in assay [2]; 6.08% in assay [3]; 7.29% in assay [4]; -0.7% in assay [5]; -1.16% in assay [6].
For `CC12CCC3C(CC=C4CC(O)CCC43C)C1C/C(=C\N1CCCC1)C2=O` (stereo not drawn), the Inhibition is 1.08% in assay [1]; 21.07% in assay [2]; 1.6% in assay [3]; 23.67% in assay [4]; -3.81% in assay [5]; -14.08% in assay [6].
As for `COc1cccc2c1C(=O)c1c(O)c3c(c(O)c1C2=O)C[C@@](O)(/C(C)=N\O)C[C@@H]3OC1CC(N)C(O)C(C)O1.Cl` (stereo partly drawn), the Inhibition in assay [1] was -16.23%; in assay [2], -1.97%; in assay [3], 2.23%; in assay [4] it was 11.93%; in assay [5], -6.16%; in assay [6] it was -5.57%.
As to `COc1ccc(C2=CC(c3ccc(OC)c(OC)c3)c3c(c4ccccc4oc3=O)O2)cc1OC` (stereo not drawn), the Inhibition in assay [1] is 20.66%; in assay [2], -10.24%; in assay [3], 10.7%; in assay [4], 7.71%; in assay [5], 5.25%; in assay [6], -11.5%.
For `O=C1NC(=O)C(=Cc2csc3ccccc23)C(=O)N1`, the Inhibition is -1.57% in assay [1]; 11.43% in assay [2]; 7.83% in assay [3]; 15.53% in assay [4]; 23.9% in assay [5]; -17.03% in assay [6].
Take `O=C(Oc1ccccc1)N(c1ccccc1)c1ccccc1`: the Inhibition was 13.05% in assay [1]; 1.09% in assay [2]; 9.21% in assay [3]; 3.21% in assay [4]; 5.51% in assay [5]; -11.03% in assay [6].
For `Cc1ccccc1NC(=O)Oc1cccc(OC(=O)c2ccccc2)c1`, the Inhibition was 23.15% in assay [1]; 5.34% in assay [2]; 4.68% in assay [3]; 11.95% in assay [4]; 0.43% in assay [5]; -5.38% in assay [6].
Turning to `O=C1CC(c2ccc(O)cc2)Oc2cc(O)cc(O)c21` (stereo not drawn), the Inhibition in assay [1] was 9.17%; in assay [2], 6.14%; in assay [3] it was -5.6%; in assay [4] it was 10.18%; in assay [5] it was 4.1%; in assay [6], -1.84%.
As to `COc1ccccc1NC(=O)Oc1cccc(OC(=O)c2ccccc2)c1`, the Inhibition in assay [1] was 4.53%; in assay [2], -1.36%; in assay [3], -8.4%; in assay [4] it was 19.47%; in assay [5] it was 8.34%; in assay [6] it was -0.97%.
Turning to `CC(C)(C)n1cc(C(=O)c2ccccc2)cc1-c1ccccc1`, the Inhibition in assay [1] was 20.55%; in assay [2], 13.8%; in assay [3], 7.58%; in assay [4] it was 11.31%; in assay [5], 3.13%; in assay [6], -8.32%.
As for `C=CCNC(=S)Nc1ccc(OC(=O)Nc2ccc(Cl)c(Cl)c2)cc1`, the Inhibition in assay [1] was 9.35%; in assay [2] it was 4.81%; in assay [3], 5.81%; in assay [4] it was 5.22%; in assay [5] it was 2.25%; in assay [6] it was -4.79%.
Regarding `O=[N+]([O-])c1cc([As](=O)(O)c2ccc(O)c([N+](=O)[O-])c2)ccc1O`, the Inhibition in assay [1] is 9.78%; in assay [2] it was 5.09%; in assay [3] it was 4.17%; in assay [4] it was 5.87%; in assay [5] it was -1.08%; in assay [6] it was -7.3%.
Consider `CC(C)NC1C2CCC(CC2)C1(O)c1ccc(Cl)c(Cl)c1.CS(=O)(=O)O` (stereo not drawn), for which the Inhibition was 8.47% in assay [1]; -0.12% in assay [2]; 14.13% in assay [3]; 12.75% in assay [4]; 0.41% in assay [5]; -1.76% in assay [6].
As for `CC(Cc1ccccc1)NC(N)=O` (stereo not drawn), the Inhibition in assay [1] was 1.52%; in assay [2], -11.77%; in assay [3], 14.19%; in assay [4], 16.63%; in assay [5], 1.15%; in assay [6] it was -7.14%.
As to `Cc1c(CCN)ccc2c1[nH]c1ccccc12`, the Inhibition in assay [1] is 5.19%; in assay [2], -3.14%; in assay [3], 0.87%; in assay [4], 4.23%; in assay [5] it was 0.65%; in assay [6], -5.14%.
Consider `COc1ccccc1[As](=O)(O)CC(O)COc1ccc(Cl)cc1Cl` (stereo not drawn), for which the Inhibition in assay [1] is 12.48%; in assay [2] it was -14.57%; in assay [3], 17.37%; in assay [4], 8.74%; in assay [5] it was -1.45%; in assay [6], -2.68%.
As to `CC1=CC(O)C(O)C2(C)C1CC1OC(=O)C(O)C3C(C)C(O)C4(O)OCC13C42` (stereo not drawn), the Inhibition was 9.24% in assay [1]; 4.24% in assay [2]; -0.01% in assay [3]; 12.12% in assay [4]; -0.21% in assay [5]; -7.24% in assay [6].
Turning to `C(=C\c1ccncc1)/c1ccncc1`, the Inhibition in assay [1] was -0.23%; in assay [2] it was -2.33%; in assay [3] it was 7.13%; in assay [4], 5.66%; in assay [5] it was -2.45%; in assay [6], -3.12%.
As for `c1ccc(C2NCCc3[nH]cnc32)cc1` (stereo not drawn), the Inhibition is 1.04% in assay [1]; -8.45% in assay [2]; -9.57% in assay [3]; 10.31% in assay [4]; 0.7% in assay [5]; 13.69% in assay [6].
On to `c1cc(C2N3CCCN2CC3)ccn1` (stereo not drawn), for which the Inhibition in assay [1] is 15.5%; in assay [2] it was -12.77%; in assay [3] it was 15.45%; in assay [4] it was 9%; in assay [5], -1.44%; in assay [6] it was -3.06%.
On to `SC1=NC2(CCCCC2)NC12CCCCC2`, for which the Inhibition in assay [1] was 8.84%; in assay [2], 6.83%; in assay [3] it was -0.29%; in assay [4], 17.38%; in assay [5], 4.26%; in assay [6] it was -3.97%.
Turning to `CCOC(=O)c1ccc2nc(-c3ccc(S(=O)(=O)F)cc3)cc(O)c2c1`, the Inhibition is 10.74% in assay [1]; 13.99% in assay [2]; 0.41% in assay [3]; 7.81% in assay [4]; 1.06% in assay [5]; -10.46% in assay [6].
On to `CN1C(=O)NC(=O)C(/N=N/c2ccc(Cl)cc2)C1=O` (stereo not drawn), for which the Inhibition in assay [1] was 11.94%; in assay [2] it was 12.18%; in assay [3], 3.45%; in assay [4] it was 13.9%; in assay [5], 1.14%; in assay [6], -3.1%.
